# Shown are actives, neighbours in structure and some others; about 13% of the full set was active somewhere.
# HCMV inh = human cytomegalovirus inhibition; AID 1259415; activity change, negative = inhibition, % at 57.5 µM; HFF cells, HCMV-luciferase reporter, 72 h; active compounds read low; 4.5% of 410,000 active; in the data active = activity change below about -60%; inconclusive = no clear call, values can overlap the other calls; inactive = above about -39%
#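 Two compound doses tested in HFFs infected with HCMV-luciferase, MOI 1 PFU/cell, 72 h at 37C. Lysate luminescence read with OneGlo; data normalized against buffer-only and 10uM Salinomycin inhibitor controls.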
# HCV inh = inhibitors of hepatitis C virus infection; Huh7.5.1 HCVcc-Cre infection, luciferase reporter, 44 h; 3.4% of 340,000 active; AID 651820; Potency, µM (titrated, usually from 41.8 µM), without a hit: top-dose activity change, negative = inhibition, usual class: inhibitors; also: potency is read from the fitted curve at half-maximal effect
#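 Reporter virus HCVcc-Cre (~0.5 moi) infects cells exposed to compound; seeding density 1,000 cells/well with 4 h settling beforehand. Luminescence, 15 sec read, taken 44 h post-infection following a 15 min RT substrate incubation.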
# Pf growth 96h = inhibits malaria parasite growth, 96 h. P. falciparum luciferase reporter growth, 96 h. Potency, µM (highest dose often 28.7 µM), for the others: at the top dose activity change, negative = inhibition, actives largely listed as inhibitors. 6.9% of 320,000 active. AID 504834; also: potency is read from the fitted curve at half-maximal effect
#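 Parasite growth measured via integrated firefly luciferase reporter in P. falciparum. Infected erythrocytes at 2% hematocrit, 0.05% parasitemia final were treated 96 hours at 37 C under 5% CO2, and luminescence was read.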
# Pf growth 48h = P. falciparum growth inhibition at 48 hours (one generation); P. falciparum luciferase growth in erythrocytes, 48 h; Potency, µM (doses to about 28.7 µM), inactives show at the top dose activity change, negative = inhibition, most hits filed as inhibitors; 5.9% of 310,000 active; AID 504832; also: potency is read from the fitted curve at half-maximal effect
#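 Here the parasites carry a stable luciferase gene and grow inside erythrocytes in Albumax-based RPMI medium with compound for one erythrocytic cycle. Activity is scored as loss of luminescent signal.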
# * hit, by the source's call; u = inconclusive; x = not tested or not shown; [ ] = dose if it differs, or a comment. Unless noted, calls follow the shape of the dose curve; as a rule, active = well fitted inhibition curve with a large enough effect; inconclusive = small, poorly fitted or top-dose-only effect, or another doubt; inactive = no such curve, though single readings can be large or run the other way. % is scaled to controls: 0 for no effect and ±100 for the full control effect.
SMILES,HCMV inh,HCV inh,Pf growth 96h,Pf growth 48h
O=S(=O)(c1ccccc1)N1CCC(O)(CSc2ccc(F)cc2)CC1,-86.1*,11.2µM*,2.4%,u
Cc1cccc(-c2nc(CCNC(=O)c3ccccc3Br)cs2)c1,-18.2,x,x,x
CCOc1cccc(C(=O)NC(=S)Nc2cccnc2)c1,-0.8,1.5%,2.62µM*,38.6%
CC(C)c1ccc(CN(C(=O)c2cccs2)C2CCS(=O)(=O)C2)cc1 (centres undefined),-68.9*,6.0%,u,u
Cc1ccc2c(c1)[nH]c1c(N3CCN(Cc4ccc5c(c4)OCO5)CC3)ncnc12,x,x,x,2.94µM*
O=C(COc1ccc(Br)cc1)c1ccc2c(c1)CCCC2,-19.7,-18.0%,8.28µM*,33.1%
COC(=O)c1cccc(NC(=O)c2cc3ccccc3o2)c1,80.2,-29.6%,22.5%,9.28µM*
C=CCCC1CN(Cc2ccc(OC)cc2)S(=O)(=O)c2c(cccc2Sc2ccc(OC)c(OC)c2)O1 (centres undefined),-3.5,x,x,x
Cc1ccc2[nH]c(CSc3nnc(NC(=O)COc4ccccc4F)s3)cc(=O)c2c1,-14.2,x,x,x
COc1ccc(N2CCN(C(=O)c3cc4c(C)nc5ccccc5c4o3)CC2)cc1,-99.9*,u,0.828µM*,2.1%
COc1ccc(Cn2c(CCC(=O)Nc3cccc(Cl)c3)nc3cccnc32)cc1,-13.7,x,x,x
CCOC(=O)C1=C(NC(=S)NC(=O)c2ccccc2)c2ccccc2CC12CCCC2,-98.6*,u,u,u
CN(C)c1cc[n+](/C(C(=S)Nc2ccc(SC(F)F)cc2)=C(/[O-])c2ccccc2)cc1,u,-22.1%,2.08µM*,4.65µM*
O=C(c1ccc(Nc2nc3ccccc3n3nnnc23)cc1)N1CCN(c2ccc(F)cc2)CC1,-10.6,x,x,x
Nc1nc(-c2ccccc2)c(C(=O)Nc2ccccc2)s1,-60.9*,-6.1%,24.9%,-2.2%
N#Cc1ccc(-c2ccco2)nc1SCC(=O)c1ccc(Cl)cc1,-34.2,4.47µM*,8.9%[5.75 µM],1.0%
CC(C)c1ccc(O)c(=O)cc1,-32.7,x,x,x
O=C(NCCCc1nc2ccccc2n1Cc1ccccc1F)c1ccco1,-33.5,x,x,x
Cc1nc2ccccc2c(C)c1CC(=O)N(CC(C)C)c1c(N)n(Cc2ccccc2)c(=O)[nH]c1=O,-21.6,u,11.7µM*,u
CC1(C)CC2CC(C)(CN2C(=S)Nc2ccccc2F)C1 (centres undefined),2.8,16.6%,2.9%,-9.3%
O=C1[C@H]2[C@@H](c3ccc(F)cc3)N3C(=O)N(c4cccc(Br)c4)C(=O)[C@@]3(Cc3ccccc3)[C@H]2C(=O)N1C1CCCCC1,-27.1,-18.2%,u,4.15µM*
Cc1cccc(CSc2nc(N)c(C#N)c(-c3cccs3)c2C#N)c1,-35.5,11.2µM*,u,13.1µM*
CCN1C(=O)[C@@H]2[C@@H](c3ccc(-c4ccc(F)cc4)c(OC)c3)N3CCCC[C@@]3(C(=O)OC)[C@@H]2C1=O,u,u,7.38µM*,10.4µM*
CNC(=O)c1cc2n(n1)CCCN(Cc1ccc(F)cc1)C2=O,-11.9,x,x,x
Cc1c(NS(=O)(=O)c2ccccc2F)c(=O)n(-c2ccccc2)n1C,-23.0,8.5%,13.0%,2.8%
SMILES,HCMV inh,HCV inh,Pf growth 96h,Pf growth 48h
Cc1ccc(CCNC(=O)c2ccc(CS(=O)(=O)c3ccc(Br)cc3)o2)cc1,-6.0,x,x,x
Cc1ccc2cc3cc(C(=O)N4CCN(c5ccccc5)CC4)oc3nc2c1,32.8,x,x,x
CCOC(=O)C1CCCN(C(=O)c2nn(-c3ccc(C)cc3)c(=O)c3c2c2ccccc2n3C)C1 (centres undefined),2.7,x,x,x
COc1cc(NC(=O)c2ccc(S(=O)(=O)N(C)c3ccccc3OC)cc2)cc(OC)c1,-22.9,11.2µM*,x,x
CCc1ccc(CNC(=O)C(C)n2ccc3cc(S(=O)(=O)N4CCCCCC4)ccc32)cc1 (centres undefined),14.2,x,x,x
c1ccc(C[C@H]2CN=C(Nc3ccccc3)N2CCCC2CCCCC2)cc1,-61.0*,3.98µM*,x,x
O=C(CCn1cccn1)Nc1ccc(Br)cc1F,3.5,x,x,x
Cc1c(NC(=O)/C(=C/c2cccs2)c2cccs2)c(=O)n(-c2ccccc2)n1C,-102.3*,12.2%,98.1%,-6.1%
Cc1c(C(=O)N(C)C)sc2c1c(=O)n(-c1ccc(Cl)cc1)c(=O)n2CC(=O)C(C)(C)C,91.5,x,x,x
O=C(COC(=O)c1cccc(S(=O)(=O)N2CCc3ccccc3C2)c1)NCc1ccco1,-26.9,10.7%,7.3%,-0.1%
COc1cccc(NC(c2nnc(-c3ccccc3)o2)c2ccc(F)cc2Cl)c1 (centres undefined),5.8,x,x,x
CCOc1ccc(NC(=O)COc2cccc3c2CCN(Cc2cccnc2)C3=O)cc1,-14.6,x,u,11.7µM*

# Compound activity deposited in PubChem by National Center for Advancing Translational Sciences (NCATS).
